Measured values taken from PubChem BioAssay AID652208 (Broad Institute, 2013).
Entries with a potency or affinity are not part of this list. Activity calls are given as the source filed them.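 Rule for the calls: active = Loss of cell signal with fitted half-effect dose at or below twice the top valid tested dose; inconclusive = Poor fit, or flat fit from -70 to -30 percent; inactive = Half-effect above limit, rising signal, or flat within 30 percent.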

Test: HEK293T cell cytotoxicity, dose response, cytotoxicity control for HIV Vif inhibitor project, cherry-picks (AID 652208)

In the case of `CN1CCc2nc3ccc(F)cc3c(C(N)=O)c2C1`, the outcome is reported as “inactive”.
For `O=C(Cn1ncc2c3ccccc3n(Cc3cccc(Cl)c3)c2c1=O)N1CCC2(CC1)OCCO2`, the outcome was “inactive”.
For `CC(C)CC(NC(=O)C1CCCCC1)C(=O)N1CCC2(CC1)OCCO2` (stereo unspecified), the outcome was “inactive”.
For `O=C(NC1(C(F)(F)F)Oc2ccc(Cl)cc2O1)N1CCC2(CC1)OCCO2` (stereo unspecified), the outcome was “inactive”.
With `O=C(Cc1ccccc1)OCC(=O)c1ccc(F)cc1` the outcome was “inactive”.
For `CC(Cc1ccc(O)cc1)NCC(O)c1cc(O)cc(O)c1` (stereo unspecified), the outcome was “inactive”.
